# According to PubChem BioAssay AID1508600 (Functional Genomics Laboratory (NCATS/FGL), 2020):
# In all, about 53,000 sequences went through this assay and about 3,700 (7%) were called active.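 How the source made its calls: active means gene knockdowns whose robust z-score for IL-1 alpha signal is at least 2 or at most -2, so actives lie on both sides; inactive means the rest.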 The sample as a whole holds a higher share of actives than the screen did.
# Assay: Components of the Cytosolic LPS Sensing Pathway: Gene Identification via Genome-wide siRNA Screen;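 further: robust z of the log signal after scaling to non-targeting control siRNA wells of the plate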
# Details: RAW264.7 macrophages, IL-1a HTRF, actives lie on both sides, screened at 100 nM (by protocol), cells primed 5 h with Pam3CSK4 first
# How it was run: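 RAW264.7 mouse macrophages reverse-transfected with single siRNAs (100 nM final) for 48h, primed with Pam3CSK4 for 5 hours, then transfected with LipidA for 24 hour. Supernatant IL-1a read by HTRF; values normalized to negative-control median, log-transformed robust z-scores.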
row,Sequence,z-score
1,CCUUCGUGUUCACUUUAAGTT against Rpl17,-1.5 (inactive)
2,GGAGUCCUUUCGUUCUAUCTT against Rab2a,-0.319 (inactive)
3,GGAGCUGAACCUGAGCUAUTT against Tlr9,-0.341 (inactive)
4,GGUAUUUAGGUUGAUAACATT against Kbtbd8,-0.206 (inactive)
5,GGGAUGCUCUGAACAUUGATT against Anxa2,3.22 (active)
6,GGUUUGGCUUAGCUCAUCATT against Mettl24,-2.72 (active)
7,GGAGCUACGAAGAGGAUCUTT against Wdr45b,-2.69 (active)
8,GGCAAAAUCUCAUCAGUCCTT against Iqcc,-0.131 (inactive)
9,GGAAGGUGUCAAUAAAGAUTT against Lypd3,0.0184 (inactive)
10,CCCUAGACUUGAGAGUUUUTT against Eif2s1,1.29 (inactive)
11,CCUAUGCUUUUUUGUAAGATT against Il13ra2,0.126 (inactive)
12,GGAAGGUGUUCGUAGAGAATT against Mad2l1,0.0941 (inactive)
13,GGAUUGCAUCUUCCUCGAATT against Olfr816,-2.27 (active)
14,GGAGCACAGAAAACACAAGTT against Ncan,3.41 (active)
15,GCCCAAAUGAGACUACUUUTT against Ces1e,-1.24 (inactive)
16,CCCUCCUAUUAGCGCAUUUTT against Osbpl2,-0.239 (inactive)
17,CCUAAAGUCUCUGAAUCAGTT against Fyb,0.45 (inactive)
18,GGUGGAUAUAAUAAUUGACTT against Tgfbr3,1.06 (inactive)
19,GGUUCUGAUAGCUCAAGAGTT against Polr2b,-1.96 (inactive)
20,UGCGGUUGAAUUCUCCCAUTT against Fbll1,-0.525 (inactive)
21,GGAGCUAUAUUCUCACCCATT against Ptpn1,-2.06 (active)
22,CCAACUUUCUCUUAGGAAATT against Igfl3,-0.487 (inactive)

row,Sequence,z-score
1,GGGUAUCAACCACUUUUUUTT against Serping1,2 (inactive)
2,GGUGUGUUAAUUUCUAGAUTT against Frs2,0.945 (inactive)
3,CGUUUGUUACUCUUCAGCUTT against Olfr1461,-1.07 (inactive)
4,GGUUUUUGUUGUAAUAGGCTT against Olfr915,-0.758 (inactive)
5,GGUUCCAAUGCUAUUGAAUTT against Tc2n,0.391 (inactive)
6,GGUGGCUAUAACAGAGCCUTT against Rdh18-ps,0.173 (inactive)
7,GCUCAUGACACUCUUCCUGTT against Spib,1.45 (inactive)
8,GGUUAAUGAGCUCUGUAAATT against Pknox1,-0.508 (inactive)
9,GGCAAACAUCUGUAUCUAUTT against Golph3,-0.571 (inactive)
10,GCUAAUGAUACAGAAGUUGTT against Snrpb2,0.661 (inactive)
11,CCACUCCCAUAAGGGCUAUTT against Smo,-0.144 (inactive)
12,GGUGAAGAUAAGUAUCUGCTT against Mug2,-0.0586 (inactive)
13,GGAGACUGUCUAAUAAAAATT against Medag,0.0572 (inactive)
14,GCCUUAGGGAGUGUUAAAATT against Spink8,-0.304 (inactive)
15,GGUGUUCCUGGUGAAGCAATT against Camk1g,0.875 (inactive)
16,GGUUUGAGAAUUUGAAGGUTT against Map2k3os,0.273 (inactive)
17,GGAGUUCAAGACGGAGAAGTT against Gpr27,0.000428 (inactive)
18,GGUGGUAGCUUUGUACUUUTT against Nxnl2,0.829 (inactive)
19,GGUUCUCCAAGGAAAGAGGTT against 2310002L09Rik,2.8 (active)
20,GGGUUUGCACUAGUUUAUUTT against Rap1a,0.632 (inactive)
21,GCUCCUAUGGCAACAUCGUTT against Olfr303,2.11 (active)
22,GGAGCAUUCAAAUUACAUCTT against Ccni,4.62 (active)

row,Sequence,z-score
1,GGUGGAUAUUCCAUCUAUUTT against Snx14,2.76 (active)
2,CCAAAAGAGUUUUACAGGGTT against Lhx9,-0.119 (inactive)
3,GGCAUAUUGUUUCAUUUUGTT against Rlbp1,-1.19 (inactive)
4,GCCUUAGGCCUUUGUUUCCTT against Tpgs2,0.124 (inactive)
5,CCAAGUCGGACUUACGGUUTT against Cnpy3,-1.65 (inactive)
6,CCAUGAAUAGCAUCUUUGCTT against Adamtsl2,-0.25 (inactive)
7,GGACAAUGCAGUGCUGAAATT against Car2,3.37 (active)
8,GGUAAUGAAUAGGAAACUCTT against Ostm1,-0.773 (inactive)
9,GGAAACCUGAUGAUCUUUUTT against Olfr421-ps1,-1.27 (inactive)
10,GGUGUCUACUCUGAGUUGCTT against Pan2,1.94 (inactive)
11,GGUCUCCAUCACAUUCAAGTT against BC024139,1.19 (inactive)
12,GGGCCUUUAGUCCUCAAAGTT against Psmg3,0.387 (inactive)
13,GGCCUUGCACUUCAGUUUCTT against Mfsd4b1,-0.436 (inactive)
14,GGACAUCGAAGUCCAACACTT against Plekhm1,-0.501 (inactive)
15,GGAGUCUGCUGGUUUAGUGTT against Fmc1,0.0551 (inactive)
16,GGGUUUUUUCCAGUCAUCUTT against Nfx1,-2.02 (active)
17,GGCACAAUUGAGGAGCGUATT against Ino80,-1.27 (inactive)
18,GUCAUCAAACUAGGUGCUGTT against Olfr584,-2.22 (active)
19,CCUGAUUAUUCUGAGAAAUTT against Adsl,1 (inactive)
20,GGUUGUGCCAGAGGAGAUUTT against Scrib,0.963 (inactive)
21,GGCCGCAUACUGAUGAAAGTT against Scgn,-0.395 (inactive)
22,GGCUUCUGGACCUCAAACATT against Zfp92,-2.14 (active)

row,Sequence,z-score
1,CCCUUGUCUAAAAUAUACATT against Zfp941,-0.387 (inactive)
2,GGUUUUGAAAAAGCAUCAATT against Myoz2,-0.365 (inactive)
3,GGCAGAAAGUAAAUCCGUGTT against Exoc3l4,-1.22 (inactive)
4,GGAAUUCUUUCCAAACUGGTT against Steap1,-0.0141 (inactive)
5,GGCUCUGACCAAGAAUGAUTT against Cpsf1,1.27 (inactive)
6,GGAGAAGAAGUGCUUCCCUTT against Gls2,-2.81 (active)
7,GGAACAUCUUUCUUCUCCATT against Abhd4,-0.869 (inactive)
8,GGUUAUCAGAGGUUUAGUUTT against Oser1,0.23 (inactive)
9,GUGGGAAAUCAGUAUUUCCTT against AI467606,1.23 (inactive)
10,CCUUGUUAGAGCAUUACAATT against Rprd1a,1.34 (inactive)
11,GCUAUUCAAUCUGAGGAAATT against Olfr1278,0.246 (inactive)
12,GCCAGUCAUCUUUGUAGUCTT against Olfr411,-0.777 (inactive)
13,GGUGUCUUAUGAGCAAUAUTT against Pdcd6,-1.12 (inactive)
14,GGUAAAAAACCAAGAACAATT against Ednrb,2.17 (active)
15,GCCAUUUGUCCACAAAAUGTT against Ces2g,-2.06 (active)
16,CCUACGUCAUUUCAGCACCTT against Hc,0.356 (inactive)
17,GGAAUGUUCCUUCGAGCAGTT against Ccdc28b,-0.197 (inactive)
18,GGCCUUCACUGAUGAAUGUTT against Pramel32,-2.21 (active)
19,GCUGACUCCAUCCUAACAGTT against Cideb,-2.6 (active)
20,GCAUUCCAACGGAUUUAAUTT against Dag1,2.21 (active)
21,GCUGUGUUAGAAAGCAGGCTT against 4931406H21Rik,0.927 (inactive)
22,CCAAGUUAGUCUGCGUAUUTT against Zfp979,-0.52 (inactive)

row,Sequence,z-score
1,GGAGUUGUUACUCUAUUUUTT against Pkd2l2,-0.426 (inactive)
2,GGUGUUUUCCAACAUCCUCTT against Ccrl2,3.06 (active)
3,CGACUAUAGACUCUUGAAUTT against 1810037I17Rik,0.573 (inactive)
4,GGAGGGAGCAGAUUGAAACTT against Eri2,-0.281 (inactive)
5,GGCAUCGAGAUUUAAUUGATT against Usp27x,-0.179 (inactive)
6,GGAAUUCAUGAACUACUAUTT against Capsl,-2.07 (active)
7,GGGAUUAAAAUCCUAUCUUTT against Eva1a,0.857 (inactive)
8,GGAUUUACCUUACAAAAGUTT against Aff2,0.578 (inactive)
9,GGUUAACCUGAGAAAAAUGTT against Mkrn1,0.734 (inactive)
10,GGACUUUCUGAGUAAGAAUTT against Coa8,-0.873 (inactive)
11,CCUCACAAUAUCUUUAGAATT against Cep162,-0.0322 (inactive)
12,GGCUUUCAGAGUUAACAAATT against Ptpn4,-0.727 (inactive)
13,GGUGACCAGCUCCAUUUCUTT against Ccn5,2.61 (active)
14,CGUCUGUUUACCUCAUGAATT against Arid3a,-0.769 (inactive)
15,GCUUGAUCGCUUUCAACUCTT against Coro7,0.734 (inactive)
16,GGUACGAAGAAGACAAAAATT against Tnfsf9,-0.0411 (inactive)
17,CCGUGGAUUGUGGAAUAAUTT against Xpnpep3,-1.39 (inactive)
18,GGCAAUGGAAGUUGGAACATT against Ptch1,-2.15 (active)
19,GCACCUCCUGGGAUUACAUTT against Crp,0.412 (inactive)
20,GGGAAACAAAAAAGAUUUCTT against Ptpn13,0.619 (inactive)
